Assay outcomes deposited in PubChem BioAssay by several laboratories.
Compounds with a hit are over-represented: about 4.1% of the library has one in this group of screens.
Gli-Sufu antag: Gli-Sufu pathway antagonists, primary screen, luciferase luminescence, Sufu-KO-LIGHT cells, uHTS. Sufu-KO-LIGHT fibroblasts, Gli luciferase reporter luminescence. inhibition, % at 5 µM. 0.74% of 340,000 active. AID 588413, 2011;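 active = inhibition above about 55%, limit read from the data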
Jurkat NFkB inh: inhibitors of induced NF-kB luciferase reporter, primary screen, TCR NF-kB activation inhibitor project, cell-based, luminescence, uHTS | Jurkat, PMA/ionomycin-induced NF-kB luciferase reporter | inhibition, % at 4 µM | 0.53% of 330,000 active | AID 435003, 2010; in the data active = inhibition above about 50%
KLF5 inh: KLF5 expression inhibitors, primary screen, DLD-1 cells, luminescence; AID 1700, 2009; 0.23% of 290,000 active; inhibition, % at 5 µM; DLD-1 KLF5 promoter-luciferase reporter;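 active = inhibition above a per-plate limit of that plate's mean compound inhibition plus 3 SD, cut at about 60% in these data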;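 note: higher means less KLF5 promoter-driven luciferase light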
aSyn 5UTR inh: MLPCN primary screen, SNCA 5' untranslated region. alpha-synuclein 5'UTR reporter, inhibitor activity. inhibition, % (tested at 7.5 µM). 0.82% of 300,000 active. AID 1813, 2009; in the data active = inhibition above about 60%;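 note: H4 neuroglioblastoma cells stably carrying SNCA 5'UTR luciferase fusion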
697 NFkB inh: inhibitors of PMA/ionomycin-induced NF-kB reporter, 697 cells, primary screen, B-cell NF-kB inhibitor project, cell-based, luminescence, uHTS; AID 435022, 2010; inhibition, % at 4 µM; 697 B-cell NF-kB luciferase reporter, 16 h; 0.33% of 330,000 active; in the data active = inhibition above about 35%
Mdm2-MdmX inh: inhibitors of human Mdm2-MdmX association, primary screen, cell-based, luminescence, split luciferase, SaOS-2, uHTS. Protein Mdm4 (Homo sapiens) + E3 ubiquitin-protein ligase Mdm2 (Homo sapiens), …. SaOS-2 split-luciferase Mdm2/MdmX complementation. inhibition, % at 8 µM. 3% of 330,000 active. AID 485346, 2010;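 active = inhibition of at least 50% at 8 µM in the primary screen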
Target sequence (O15151 whole entry, looked up): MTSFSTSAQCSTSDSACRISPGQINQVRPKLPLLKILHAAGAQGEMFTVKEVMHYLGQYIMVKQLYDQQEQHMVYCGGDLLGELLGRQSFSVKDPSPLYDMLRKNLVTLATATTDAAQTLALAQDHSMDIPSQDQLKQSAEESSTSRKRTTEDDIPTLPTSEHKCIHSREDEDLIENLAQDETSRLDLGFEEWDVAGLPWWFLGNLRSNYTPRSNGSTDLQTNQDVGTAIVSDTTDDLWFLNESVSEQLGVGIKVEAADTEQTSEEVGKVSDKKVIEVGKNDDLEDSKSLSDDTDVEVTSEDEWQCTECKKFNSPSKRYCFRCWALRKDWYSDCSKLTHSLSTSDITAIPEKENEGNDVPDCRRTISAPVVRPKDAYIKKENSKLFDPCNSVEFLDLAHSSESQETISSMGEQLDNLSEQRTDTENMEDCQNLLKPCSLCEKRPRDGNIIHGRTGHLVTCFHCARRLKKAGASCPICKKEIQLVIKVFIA
Target sequence (Q00987 whole entry, looked up): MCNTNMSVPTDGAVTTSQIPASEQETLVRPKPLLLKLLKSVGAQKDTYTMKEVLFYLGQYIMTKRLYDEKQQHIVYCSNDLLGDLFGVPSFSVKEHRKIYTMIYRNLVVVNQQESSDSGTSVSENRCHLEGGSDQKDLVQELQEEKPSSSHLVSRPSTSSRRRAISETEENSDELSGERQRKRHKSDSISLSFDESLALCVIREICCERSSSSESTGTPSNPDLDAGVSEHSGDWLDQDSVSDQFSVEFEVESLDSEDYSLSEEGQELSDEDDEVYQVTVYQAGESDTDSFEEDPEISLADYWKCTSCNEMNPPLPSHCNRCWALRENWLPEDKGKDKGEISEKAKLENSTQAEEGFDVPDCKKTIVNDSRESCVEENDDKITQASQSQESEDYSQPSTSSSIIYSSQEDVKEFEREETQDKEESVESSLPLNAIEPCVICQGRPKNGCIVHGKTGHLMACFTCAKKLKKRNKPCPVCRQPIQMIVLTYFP
Mdm2-MdmX conf: Mdm2-MdmX complex disruptors, retested hits, confirmation, luminescence, single concentration; shares compounds with Mdm2-MdmX inh; Mdm2-MdmX binding, luminescent assay; inhibition, % at 8 µM; 55% of 10,000 active; AID 489028, 2010; in the data active = inhibition above about 40%
Full FLuc ctr: full-length luciferase signal inhibition, confirmation, counter-screen for Mdm2/MdmX interaction inhibitor project, cell-based, single concentration, SaOS-2; shares compounds with Mdm2-MdmX inh; SaOS-2 full-length luciferase counterscreen, luminescence; inhibition, % at 8 µM; 77% of 6,200 active;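 active = mean inhibition at 8 µM reaching about 37%, which flags the compound as non-specific, limit read from the data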;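 note: p53-null SaOS-2 cells with luciferase driven by a doxycycline-inducible promoter; compound on cells about two nights before reading with doxycycline added after day one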
Numbers stand for hits; - = inactive; . = no result given.

SMILES	Gli-Sufu antag	Jurkat NFkB inh	KLF5 inh	aSyn 5UTR inh	697 NFkB inh	Mdm2-MdmX inh	Mdm2-MdmX conf	Full FLuc ctr
Cc1c(C=O)c2ccccn2c1C(=O)c1ccc(Cl)c([N+](=O)[O-])c1	-	-	-	-	-	66	-	.
c1ccc(Nc2ncnc3sc4c(c23)CCC4)cc1	-	-	-	-	-	-	.	.
COc1ccccc1C(=O)Nc1ccc2c(c1)CCCN2C(=O)c1ccccc1	-	-	-	-	-	-	.	.
O=c1[nH]c(/C=C/c2ccc(OC(F)F)cc2)nc2c1cnn2-c1ccccc1	-	-	-	-	-	66	-	.
CSCSC1=C(C#N)C(c2ccc(Cl)cc2)C(C(C)=O)=C(C)N1 (centres undefined)	.	-	-	.	-	-	.	.
Cc1cccc(/C(N)=N/OC(=O)c2cccc3ccccc23)c1	.	-	-	-	-	100.5	77.5	107.9
OCCN1CCN(CC/C=C2/c3ccccc3Sc3ccc(Cl)cc32)CC1	-	-	.	.	-	60.8	-	.
CCCCCc1cc(=O)oc2c(C(CCN3CCCC(C)C3)c3cc(OC)c(OC)c(OC)c3)c(OC)cc(OC)c12 (centres undefined)	-	-	.	-	-	100.2	52.2	43.4
CCCCNc1c(-c2ccc(Sc3ccc(OC)cc3)cc2)nc2cc(C)ccn12	-	-	.	.	-	80	-	.
Oc1c(I)cc(I)c2cccnc12	-	-	-	-	-	93	72	39
Cc1[nH]n(-c2ccc(Br)cc2)c(=O)c1/C=N/NC(=O)c1ccccc1	-	-	-	-	-	52.6	51.7	46.6
O=C(Nc1ccc([N+](=O)[O-])cc1Br)c1cc2ccccc2nc1Cl	-	-	-	-	-	84.6	-	.
COc1ccc(NC(=O)/C(=C\c2cc(OC)c(OC)cc2[N+](=O)[O-])NC(=O)c2ccccc2)cc1	-	-	-	-	-	52	-	.
CCOc1ccc2cc(C3CC(c4ccco4)=NN3S(C)(=O)=O)c(=O)[nH]c2c1 (centres undefined)	-	-	-	-	-	-	.	.
COc1ccc(-c2csc(-n3ncc(-c4ccccn4)c3N)n2)cc1	-	-	-	-	-	57.5	-	.
O=S(=O)(Nc1nc2ccccc2nc1Nc1cccc(S(=O)(=O)N2CCCCC2)c1)c1ccccc1	-	-	-	-	-	82	79	43
CC(C)NC(=O)C(C)Oc1ccc(S(=O)(=O)NCc2ccc3c(c2)OCO3)cc1 (centres undefined)	-	-	-	-	-	-	.	.
O=C(CSCC(=O)Nc1nc(-c2ccc3c(c2)OCO3)cs1)Nc1nccs1	-	-	-	-	-	-	.	.
Cc1cc(NC(=O)CN(C)C)c([N+](=O)[O-])cc1C	-	-	-	-	-	-	.	.
O=c1cc(C(Cl)(Cl)Cl)oc2c1ccc1ccccc12	65	-	-	-	-	98	86	52
Cc1cccn2c(=O)c3cc(C(=O)NC4CCCC4)c(=N)n(Cc4ccc(F)cc4)c3nc12	-	-	-	-	-	-	.	.
CSCC[C@H](NS(=O)(=O)c1ccc(C(C)=O)cc1)c1nnc2ccccn12	-	-	-	-	-	-	.	.
COc1ccc([C@@]2(C(C)C)ON(c3ccccc3C(F)(F)F)C2=O)cc1	-	-	.	.	-	79.8	56.2	44.8
COc1ccccc1NC(=O)CCN1C(=O)/C(=C\c2cc(OC)c(OC)c(OC)c2)SC1=S	-	-	-	-	-	52	-	.
c1ccc(-c2nc(-c3ccncc3)no2)cc1	-	-	-	-	-	-	.	.
SMILES	Gli-Sufu antag	Jurkat NFkB inh	KLF5 inh	aSyn 5UTR inh	697 NFkB inh	Mdm2-MdmX inh	Mdm2-MdmX conf	Full FLuc ctr
COc1cc(OC)cc(C(=O)NNC(=O)c2ccc3c(c2)OCCO3)c1	-	-	.	.	-	-	.	.
COCCc1nc2ccc(C(=O)N(C)Cc3cccc(-n4nc(C)cc4C)c3)cc2o1	-	-	-	-	-	-	.	.
CSCCC(NC(N)=O)C(=O)Nc1cccc(S(=O)(=O)N2CCOCC2)c1 (centres undefined)	-	-	-	-	-	-	.	.
CCn1c(=O)cc(SCC(=O)N(C)Cc2ccccc2)c2ccccc21	-	-	-	-	-	51	-	.
COc1ccc(C(=O)O/N=C2\C(=O)N(C)c3ccccc32)cc1	-	-	.	-	-	-	.	.
CCCCN(C(=O)CCC(=O)Nc1cc(C)on1)C(C(=O)NC1CCCC1)c1ccccc1C (centres undefined)	-	-	-	-	-	-	.	.
Oc1c(C(Nc2nc3ccccc3s2)c2ccco2)ccc2cccnc12 (centres undefined)	-	-	-	65.8	-	60.5	85.3	42.0
CCn1c2ccccc2c2cc(NC(=O)CSc3nnc(-c4cccc(Cl)c4)o3)ccc21	-	-	-	-	-	52.4	-	.
C[C@@H]1CN([C@H](C)CO)C(=O)c2cc(NC(=O)Nc3ccc(C(F)(F)F)cc3)ccc2O[C@H]1CN(C)S(=O)(=O)c1cccs1	-	-	.	.	-	81	51	44
CSCCC(NS(=O)(=O)c1ccccc1F)C(=O)Nc1ccncc1 (centres undefined)	-	-	.	.	-	-	.	.
CC1CCN(C(=O)CSc2n[nH]c(-c3cccs3)n2)CC1	-	-	-	-	-	-	.	.
CSCCC(NS(=O)(=O)c1ccc2c(c1)OCCO2)C(=O)N(C)Cc1ccc(C)cc1 (centres undefined)	-	-	-	-	-	-	.	.
Cc1sc2ncnc(SCC(=O)N3c4ccccc4Sc4ccc(Cl)cc43)c2c1C	-	-	-	-	-	-	.	.
Cc1ncc(CO)c(/C=N/NC(=O)c2cc3c(s2)CCCC3)c1O	-	-	-	-	-	58	42	51
N=c1n(Cc2ccccc2)c2ccccc2n1CC(O)COc1ccc(Cl)cc1Cl (centres undefined)	56	-	-	90	-	100	100	61
Cc1cccc(/C(N)=N/OC(=O)N2c3ccccc3Sc3ccccc32)c1	-	-	-	-	-	64.5	-	.
COCCCN(C(=O)Cc1ccc(S(=O)(=O)N2CCOCC2)s1)c1c(N)n(Cc2ccccc2)c(=O)[nH]c1=O	-	.	.	.	.	.	.	.
COc1cc(/C=C2\SC(=S)N(CCC(=O)Nc3ccccc3)C2=O)cc(OC)c1OC	-	-	-	-	-	-	.	.
COc1ccc(NC(=O)c2cc3c(=O)n(C)c4ccccc4c3n2C)cc1OC	-	-	-	-	-	59	-	.
